Cruzain inh noDet – blocks cruzain activity in detergent-free assay; purified cruzain, Z-FR-AMC fluorescence, no detergent; Potency, µM, for inactives: max response, negative = inhibition, hits mostly inhibitors; hit rate 2.3% among 200,000; AID 1476;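 also: plate controls were enzyme without inhibitor for no effect and buffer without enzyme for full effect; nearly all actives have a fitted effect of over 40% in size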
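Detergent-free condition (0.00005% Triton X-100) in acetate buffer pH 5.5 with DTT. 1.5 nM enzyme and compound were pre-mixed 15 min, then 2 uM Z-FR-AMC substrate added; reaction progress from fluorescence change between first and third reads (60 s).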
Giardia FBPA inh-1 – inhibitors of Giardia lamblia fructose-1,6-bisphosphate aldolase; A8B2U2; Potency, µM (titrated, usually from 59.6 µM), for the others: at the highest dose activity, negative = inhibition, most hits filed as inhibitors; purified Giardia FBPA; hit rate 0.71% among 290,000; also: nearly all actives have a fitted effect of over 55% in size
Target sequence (A8B2U2 whole entry, looked up): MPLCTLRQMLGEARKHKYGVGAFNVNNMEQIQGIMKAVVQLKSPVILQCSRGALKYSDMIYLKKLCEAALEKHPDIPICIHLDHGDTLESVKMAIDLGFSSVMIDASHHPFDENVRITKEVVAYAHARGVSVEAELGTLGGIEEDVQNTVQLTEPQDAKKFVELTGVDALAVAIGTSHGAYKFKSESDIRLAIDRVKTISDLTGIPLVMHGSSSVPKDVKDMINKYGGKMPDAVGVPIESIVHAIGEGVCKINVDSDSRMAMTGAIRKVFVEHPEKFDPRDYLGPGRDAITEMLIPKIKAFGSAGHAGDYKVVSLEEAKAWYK
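40 nM FBPA preincubated 10 min at RT with compound (up to 57.5 uM final), then substrate plus GAPDH/TPI/NAD/arsenate coupling and diaphorase/resazurin added. Fluorescence read after 20 min at RT, 525/598 nm.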
Cruzain Triton – blocks cruzain activity in presence of Triton detergent. purified cruzain, Z-FR-AMC fluorescence, 0.01% Triton. P25779. AID 1478. hit rate 0.43% among 200,000. Potency, µM, for the others: max response, negative = inhibition, most hits filed as inhibitors;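 also: plate controls were neutral wells for no effect and buffer without enzyme for full effect; nearly all actives have a fitted effect of over 40% in size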
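Sodium acetate buffer (100 mM, pH 5.5) containing 5 mM DTT and 0.01% Triton X-100 hosted 1.5 nM cruzain and test compound for 15 min at room temperature. Cleavage of 2 uM Z-FR-AMC was then tracked by fluorescence.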
Giardia growth – blocks growth of Giardia lamblia trophozoites; hit rate 5% among 1,500; shares compounds with Giardia FBPA inh-1; Potency, µM (series often up to 57.5 µM), without a hit: at the highest dose activity change, negative = inhibition, hits mostly inhibitors; Giardia lamblia trophozoite growth inhibition;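 also: trophozoites exposed to compound for 48 h at 37 °C; nearly all actives have a fitted effect of over 70% in size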
Mammal cell tox – mammalian cytotoxicity of Giardia aldolase inhibitor hits. shares compounds with Giardia FBPA inh-1. mammalian cell viability counter-screen, qHTS. Potency, µM (top dose mostly 57.5 µM), for inactives: at the top dose viability change, negative = toxicity, most hits filed as inhibitors. hit rate 4% among 1,500. AID 2786;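 also: Chinese hamster ovary cells used as mammalian cytotoxicity surrogate; viability measured as cellular ATP by luminescence; compound exposure lasted 48 h before reading; nearly all actives have a fitted effect of over 60% in size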
Giardia FBPA inh-2 – confirmation of Giardia fructose-bisphosphate aldolase inhibitors; hit rate 5% among 1,500; purified Giardia aldolase enzyme activity, qHTS; shares compounds with Giardia FBPA inh-1; Potency, µM (titrated, usually from 57.5 µM), without a hit: at the top dose activity change, negative = inhibition, usual class: inhibitors; also: nearly all actives have a fitted effect of over 45% in size
Rabbit FBPA inh – selectivity test for Giardia aldolase inhibitors: rabbit aldolase. shares compounds with Giardia FBPA inh-1. Rabbit muscle FBPA enzyme inhibition, selectivity counter-screen. Potency, µM (titrated, usually from 57.5 µM), for inactives: at the highest dose activity, negative = inhibition, usual class: inhibitors. hit rate 4% among 1,500. AID 2794; also: nearly all actives have a fitted effect of over 60% in size
Target sequence (P00883 whole entry, looked up): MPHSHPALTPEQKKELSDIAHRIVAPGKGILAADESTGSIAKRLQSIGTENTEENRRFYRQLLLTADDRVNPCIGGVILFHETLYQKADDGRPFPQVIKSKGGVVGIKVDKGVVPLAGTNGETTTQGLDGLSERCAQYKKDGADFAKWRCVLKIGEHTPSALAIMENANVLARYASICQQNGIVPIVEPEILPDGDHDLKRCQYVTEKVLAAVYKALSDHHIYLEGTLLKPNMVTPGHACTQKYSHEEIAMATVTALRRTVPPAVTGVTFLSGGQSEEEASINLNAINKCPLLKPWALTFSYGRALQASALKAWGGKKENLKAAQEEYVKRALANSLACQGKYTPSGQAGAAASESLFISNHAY
GAPDH counter – counter-screen for Giardia aldolase inhibitors: GAPDH coupling enzyme; shares compounds with Giardia FBPA inh-1; GAPDH coupling enzyme counterscreen, biochemical, qHTS; Potency, µM (top dose mostly 57.5 µM), for inactives: at the top dose activity change, negative = inhibition, usual class: inhibitors; hit rate 6% among 1,500; AID 2795; also: nearly all actives have a fitted effect of over 55% in size
Active calls of the source: *; [ ] = dose if it differs, or a comment. The entries come from a sample that favours hits as a whole. Calls follow the shape of the dose curve; as a rule, active = well fitted curve in the direction sought with a large enough effect; inconclusive = small, poorly fitted or top-dose-only effect, or another doubt; inactive = no such curve, though single readings can be large; an effect the other way counts as inactive or inconclusive. Unless noted, % is scaled to controls: 0 for no effect and ±100 for the full control effect; potency is read from the fitted curve at half-maximal effect.

O=C(Nc1ccc2c(c1)Cc1ccccc1-2)[C@@H]1[C@H](C(=O)O)[C@]2(Cl)C(Cl)=C(Cl)[C@@]1(Cl)C2(Cl)Cl was read as Cruzain inh noDet 26% and Cruzain Triton 3%.
For CSC(=S)N/N=C(\C)c1ccccc1 the results were Giardia FBPA inh-1 21%.
Screening CCCn1nnc(NC(=S)NC(=O)C(C)(C)C)n1 returned Cruzain inh noDet -9%, Giardia FBPA inh-1 5.6µM*, Cruzain Triton 3%, Giardia growth -4%[38.3 µM], Mammal cell tox -7%, Giardia FBPA inh-2 -1%, Rabbit FBPA inh -4% and GAPDH counter -5%.
CCCN(CCC)c1nc(N)nc(-c2cc(Cl)ccc2OC)n1 was read as Cruzain inh noDet inconclusive, Giardia FBPA inh-1 5% and Cruzain Triton -5%.
c1c2c(cc3sc(N4CCOCC4)nc13)OCO2 was read as Cruzain inh noDet -20%, Giardia FBPA inh-1 -5%[12.9 µM] and Cruzain Triton 2%.
CCOC(=O)c1sc(NC(=O)CN2CC(C)OC(C)C2)nc1C (stereo not drawn) was read as Giardia FBPA inh-1 -24%.
`Cc1cc(-c2ccco2)c(C#N)c2nc3ccccc3n12` gave Cruzain inh noDet -21%, Giardia FBPA inh-1 1.3µM*, Cruzain Triton -4%, Giardia growth -19%[38.3 µM], Mammal cell tox -29%, Giardia FBPA inh-2 inconclusive, Rabbit FBPA inh inconclusive and GAPDH counter inconclusive.
Nc1nnnn1CC(=O)N/N=C/c1ccccn1 was read as Giardia FBPA inh-1 18µM*, Giardia growth -15%, Mammal cell tox 0%, Giardia FBPA inh-2 2%, Rabbit FBPA inh 2% and GAPDH counter -1%.
COc1ccc2cc3cc(C(=O)N4CCN(c5ccccc5F)CC4)oc3nc2c1 was read as Cruzain inh noDet -19% and Cruzain Triton -3%.
Cc1cccc(C)c1OCCCn1ccnc1 was read as Giardia FBPA inh-1 22µM*, Giardia growth 9%, Mammal cell tox 33%, Giardia FBPA inh-2 7%, Rabbit FBPA inh 3% and GAPDH counter 17%.
Cc1ccc(C(=O)NC(=S)Nc2ccc(-c3cc4ccccc4oc3=O)cc2)c(C)c1 was read as Cruzain inh noDet inconclusive, Giardia FBPA inh-1 0% and Cruzain Triton -1%.
For COc1cccc(NC(=O)NCCCSC2CCCCC2)c1 the results were Cruzain inh noDet 0%, Giardia FBPA inh-1 4% and Cruzain Triton -10%.
For c1cncc(-c2nc(-c3ccc4c(c3)OCO4)cs2)c1 the results were Cruzain inh noDet -8%, Giardia FBPA inh-1 0% and Cruzain Triton -12%.
Screening CCOC(=O)CCCc1ccc(/C(C)=N/NC(N)=S)cc1 returned Giardia FBPA inh-1 6.3µM*, Giardia growth 13%[38.3 µM], Mammal cell tox -1%, Giardia FBPA inh-2 10%, Rabbit FBPA inh 9% and GAPDH counter -3%.
Screening Nc1ncnc(NNC(=O)CNC(=O)c2c(F)cccc2Cl)c1[N+](=O)[O-] returned Giardia FBPA inh-1 16µM*, Giardia growth -16%, Mammal cell tox -3%, Giardia FBPA inh-2 -2%, Rabbit FBPA inh 5% and GAPDH counter 0%.
COc1ccc(/C=C/N(CCc2ccc(OC)c(OC)c2)C(=O)C(F)(F)F)cc1 was read as Giardia FBPA inh-1 -4%[12.9 µM].
Screening Cc1ccc(C(=O)CSc2nc(C)cc(=O)[nH]2)cc1 returned Cruzain inh noDet 7% and Cruzain Triton 2%.
For CC[C@H](C)[C@H](NC(=O)[C@H](CCC(=O)O)NC(=O)CNC(=O)[C@H](CCCCN)NC(=O)[C@H](CCC(=O)O)NC(=O)[C@H](CCSC)NC(=O)[C@H](CCSC)NC(=O)[C@H](CCSC)NC(=O)[C@H](CCC(=O)O)NC(=O)CNC(=O)[C@H](CO)NC(=O)[C@H](CO)NC(=O)[C@H](CO)NC(=O)[C@@H](N)CC(N)=O)C(=O)N[C@@H](CCCCN)C(=O)O the results were Giardia FBPA inh-1 3%.
For Cc1[nH]n(-c2ccccc2)c(=O)c1N=Nc1ccc(C(=O)O)cc1 the results were Giardia FBPA inh-1 -25%.
For CCCCNC(=O)Oc1c(Br)cc2sc(=O)oc2c1Br the results were Giardia FBPA inh-1 16µM*, Giardia growth -15%, Mammal cell tox 11%, Giardia FBPA inh-2 -5%, Rabbit FBPA inh 1% and GAPDH counter -15%.
Cc1ccc(S(=O)(=O)c2c(Nc3cc(C)ccc3C)sc(C(=O)c3ccc4c(c3)OCO4)c2N)cc1 was read as Cruzain inh noDet -27% and Cruzain Triton 9%.
Screening O=C(O)Cn1ccc2ccccc21 returned Giardia FBPA inh-1 1%.
For Cc1cc(C)n2cnnc2n1 the results were Giardia FBPA inh-1 -1%.
`Cn1nnc(NC(=O)/C=C/c2ccco2)n1` gave Giardia FBPA inh-1 1%.
`CCc1ccc(Cc2cnc(NC(=O)C3=NCCN3)s2)cc1` gave Giardia FBPA inh-1 14µM*, Giardia growth inconclusive, Mammal cell tox -3%, Giardia FBPA inh-2 10%, Rabbit FBPA inh 13% and GAPDH counter 2%.
`COc1cccc(C(=O)N2CCN(Cc3ccccc3Br)CC2)c1` gave Giardia FBPA inh-1 16µM*, Giardia growth 0%[10.4 µM], Mammal cell tox -5%, Giardia FBPA inh-2 -5%, Rabbit FBPA inh 9% and GAPDH counter -13%.
Cc1ccccc1Nc1sc(C(=O)c2ccccc2)c(N)c1S(C)(=O)=O was read as Cruzain inh noDet -8% and Cruzain Triton -11%.
Screening COc1ccc(OC)c(C2CC(=O)N3CN(c4ccccc4)CSC3=C2C#N)c1 (stereo not drawn) returned Cruzain inh noDet -29%, Giardia FBPA inh-1 1.8µM*, Cruzain Triton -4%, Giardia growth inconclusive, Mammal cell tox 2%, Giardia FBPA inh-2 -22%, Rabbit FBPA inh inconclusive and GAPDH counter -15%.
For Cc1ccccc1C(=O)c1cccn1CC(=O)NCCCN1CC(C)CC(C)C1 (stereo not drawn) the results were Giardia FBPA inh-1 2%.
For O=C(O)Cc1sc(Nc2ccc(Cl)cc2)nc1-c1cccs1 the results were Giardia FBPA inh-1 18µM*, Giardia growth 15%, Mammal cell tox -5%, Giardia FBPA inh-2 3%, Rabbit FBPA inh 9% and GAPDH counter 2%.

Bioassay records (PubChem BioAssay)
